KCNQ2 inh: rat KCNQ2 potassium channel inhibitors, primary screen, cell-based, CHO-K1, FluxOR thallium flux, B-score | 20 min; hits give low values | B-score at 10 µM | actives 1.1% (n = 310,000) | AID 2156, 2009;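 active = fluorescence ratio B-score at most minus 3 library SDs, with starting brightness B-score within 2 library SDs, cut at about -5.5 in these data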
Target sequence (O88943 whole entry, looked up): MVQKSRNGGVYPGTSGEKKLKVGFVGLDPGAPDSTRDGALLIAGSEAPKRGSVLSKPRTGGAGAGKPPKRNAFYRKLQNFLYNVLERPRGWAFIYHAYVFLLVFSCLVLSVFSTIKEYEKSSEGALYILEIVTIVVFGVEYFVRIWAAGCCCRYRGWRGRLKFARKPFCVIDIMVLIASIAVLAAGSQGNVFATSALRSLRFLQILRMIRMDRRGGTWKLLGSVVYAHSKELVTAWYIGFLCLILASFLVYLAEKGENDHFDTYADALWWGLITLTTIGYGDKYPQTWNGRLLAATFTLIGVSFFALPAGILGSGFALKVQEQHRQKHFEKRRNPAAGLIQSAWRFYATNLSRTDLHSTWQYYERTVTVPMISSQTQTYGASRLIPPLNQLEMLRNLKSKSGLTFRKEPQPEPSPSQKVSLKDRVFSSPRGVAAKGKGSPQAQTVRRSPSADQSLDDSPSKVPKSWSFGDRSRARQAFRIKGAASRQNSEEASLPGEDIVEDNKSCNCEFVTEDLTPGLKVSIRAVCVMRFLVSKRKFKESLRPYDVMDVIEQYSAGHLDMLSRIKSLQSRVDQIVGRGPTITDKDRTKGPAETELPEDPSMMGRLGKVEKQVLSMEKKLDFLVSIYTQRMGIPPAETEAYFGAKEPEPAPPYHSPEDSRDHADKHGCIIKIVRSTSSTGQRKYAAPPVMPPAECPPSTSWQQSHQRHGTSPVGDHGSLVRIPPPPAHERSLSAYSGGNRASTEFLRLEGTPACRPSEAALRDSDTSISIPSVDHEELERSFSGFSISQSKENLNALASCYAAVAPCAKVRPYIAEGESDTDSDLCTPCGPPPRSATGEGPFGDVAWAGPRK
KCNQ2 pot: potentiators of rat KCNQ2 potassium channel | CHO-K1 KCNQ2, FluxOR thallium flux fluorescence; hits give high values | B-score at 10 µM | actives 0.54% (n = 310,000) | AID 2239, 2010;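 active = fluorescence ratio B-score at least 3 SD of library B-scores, with initial fluorescence B-score within 3 of them, cut at about 5.3 in these data; same plate scores as AID 2156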;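 also: B-score of peak minus minimum over baseline fluorescence ratio after K+ and Tl+ stimulus; positive B-score means potentiation of KCNQ2 with more thallium influx and brighter signal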
* hit, by the source's call. Hits are enriched below; roughly 1.6% of the tested compounds scored in any of these assays.

Results for OC[C@@H](O)[C@H](O)C(/C=N/Nc1ccccc1)=N\Nc1ccccc1 ?
KCNQ2 inh: inactive; KCNQ2 pot: 0.09

Results for O=C(COc1coc(CN2CCCc3ccccc32)cc1=O)Nc1cccc([N+](=O)[O-])c1 ?
KCNQ2 inh: inactive

Results for COc1ccc(CCNC(=O)C2Cc3ccccc3C(=O)O2)cc1 (stereo not drawn) ?
KCNQ2 inh: inactive

What do the screens show for `Cc1ccc(N(C(=O)NC2CCCCC2)C2=NCCCCC2)cc1`?
KCNQ2 inh: -5.81*; KCNQ2 pot: -5.81

What do the screens show for `COC(=O)c1ccccc1NC(=O)c1cn(-c2ccc(C)c(C)c2)c(=O)c2ccccc12`?
KCNQ2 inh: inactive

How did COc1cc(OC)c(N(C)S(=O)(=O)c2cccc(C(=O)OCC(=O)c3c[nH]c4ccccc34)c2)cc1Cl do in these assays?
KCNQ2 inh: inactive; KCNQ2 pot: 6.3*

What do the screens show for `Cc1ccc(-c2nc(-c3ccncc3)no2)cc1`?
KCNQ2 inh: inactive; KCNQ2 pot: 0.06

Results for CCOc1ccccc1N(C(=O)CNC(=O)c1ccco1)C(C(=O)NC(C)(C)C)c1ccncc1 (stereo not drawn) ?
KCNQ2 inh: inactive

How did O=C1CCC(O)CCN1CCSc1ccccc1 (stereo not drawn) do in these assays?
KCNQ2 inh: inactive; KCNQ2 pot: 0.2

How did CCCOc1ccc(CCC(=O)N/N=C/c2ccco2)cc1 do in these assays?
KCNQ2 inh: inactive; KCNQ2 pot: 1.27

How did CCOC(=O)Cc1csc(NC(=O)C(NC(=O)C2CCC(C)CC2)C(C)C)n1 (stereo not drawn) do in these assays?
KCNQ2 inh: inactive; KCNQ2 pot: 1.24

How did Cc1ccc(C)c(N2CCN(S(=O)(=O)c3c(C)[nH]c(C)c3C(=O)N3CCCCC3)CC2)c1 do in these assays?
KCNQ2 inh: -6.7*; KCNQ2 pot: -6.7

How did O=C(NC(Cc1c[nH]c2ccccc12)C(=O)O)c1cccs1 (stereo not drawn) do in these assays?
KCNQ2 inh: inactive

What do the screens show for `COc1ccc(-c2nnc(Nc3nc4c(OC)cccc4s3)o2)cc1`?
KCNQ2 inh: inactive; KCNQ2 pot: 5.45*

Results for O=C1c2ccccc2C(Nc2ccc(Cl)cn2)N1Cc1ccccc1 (stereo not drawn) ?
KCNQ2 inh: -6.49*; KCNQ2 pot: -6.49

Results for COc1ccc(-c2nc(CN(C)C(C)c3ccon3)c(C)o2)c(C)c1C (stereo not drawn) ?
KCNQ2 inh: inactive

Results for Cc1ccc(Cl)cc1N1CCN(C(=S)NCCc2ccccc2)CC1 ?
KCNQ2 inh: -5.8*; KCNQ2 pot: -5.8

Results for O=Cc1ccc(OC(=O)/C=C/c2ccccc2)cc1 ?
KCNQ2 inh: inactive

Results for COc1ccc(CN2CCn3ncc(C(=O)Nc4cc(C)cc(C)c4)c3C2=O)cc1 ?
KCNQ2 inh: inactive

Results for N=C(N=C(N)N)N1CCc2ccccc21 ?
KCNQ2 inh: inactive; KCNQ2 pot: 0.44

Results for COc1ccc(C(=O)Nc2ccccc2N2CCN(C(=O)c3ccccc3)CC2)cc1Br ?
KCNQ2 inh: -7.16*; KCNQ2 pot: -7.16

How did Cc1cc(C)cc(C(=O)N2CCC3(CC2)NCCc2[nH]cnc23)c1 do in these assays?
KCNQ2 inh: inactive; KCNQ2 pot: 0.55

Results for CCCOc1ccc(-c2nc(N3CCN(C)CC3)c3ccccc3n2)cc1 ?
KCNQ2 inh: -6.67*; KCNQ2 pot: -6.67

Results for Cn1cc(/C=C(\NC(=O)c2ccccc2)C(=O)N2CCOCC2)c2ccccc21 ?
KCNQ2 inh: inactive

Results for CCc1ccccc1Nc1nn2c(=O)c3ccc(C(=O)NCc4ccccn4)cc3nc2s1 ?
KCNQ2 inh: inactive; KCNQ2 pot: 1.52

What do the screens show for `FC(F)(F)c1ccccc1CNCc1ccc2c(c1)OCO2`?
KCNQ2 inh: inactive

How did O/N=C/c1ccc(OCc2ccccc2)c(Br)c1 do in these assays?
KCNQ2 inh: inactive

What do the screens show for `O=C(Cc1ccc(F)cc1)Nc1nccs1`?
KCNQ2 inh: inactive

Results for O=C(NCc1ccco1)c1ccc(C(F)(F)F)cc1 ?
KCNQ2 inh: inactive; KCNQ2 pot: 1.02

What do the screens show for `O=C(CSc1nnc(-c2ccco2)n1Cc1ccccc1)c1ccccc1`?
KCNQ2 inh: inactive

Results for Cc1cc(C)n2nc(NCc3cccc(Br)c3)nc2n1 ?
KCNQ2 inh: -6.69*; KCNQ2 pot: -6.69

What do the screens show for `CCN(CC)CCNCc1cc(Cl)c(OCC(=O)Nc2ccccc2)c(OC)c1`?
KCNQ2 inh: inactive; KCNQ2 pot: 0.64

What do the screens show for `COc1ccc(CCNC(=O)CCNC(=O)c2ccc([N+](=O)[O-])cc2)cc1`?
KCNQ2 inh: inactive; KCNQ2 pot: 0.66

What do the screens show for `COc1cccc(NC(=O)n2nc(N)cc2-c2ccc(Cl)cc2)c1`?
KCNQ2 inh: -5.71*; KCNQ2 pot: -5.71

How did COc1ccc(-c2cn(-c3ccc(OC)cc3)c3[n+]2-c2ccccc2CC3)cc1 do in these assays?
KCNQ2 inh: inactive

Results for Fc1cccc(-c2cc3nc4c(c(N5CCC6(CC5)OCCO6)n3n2)CCCC4)c1 ?
KCNQ2 inh: -6.56*; KCNQ2 pot: -6.56

How did CCC(=O)OCCNc1cc(Sc2nc3ccccc3s2)c2nonc2c1[N+](=O)[O-] do in these assays?
KCNQ2 inh: -7.54*; KCNQ2 pot: -7.54

What do the screens show for `Cc1cccc(C)c1NC(=O)CSc1nnc(CCCCCNC(=O)OC(C)(C)C)o1`?
KCNQ2 inh: inactive; KCNQ2 pot: 1.42

Results for COc1cc(OC)cc(-c2cc3nc4c(c(N5CCN(c6ncccn6)CC5)n3n2)CCCC4)c1 ?
KCNQ2 inh: -6.2*; KCNQ2 pot: -6.2

What do the screens show for `CCn1c(=S)sc2c(=O)n(CC(=O)Nc3ccccc3C(F)(F)F)c(C)nc21`?
KCNQ2 inh: inactive; KCNQ2 pot: 1.08

What do the screens show for `NNC(=S)NC1CCCCCCCCCCC1`?
KCNQ2 inh: -6.88*; KCNQ2 pot: -6.88

How did CC(C)Cn1c(-c2cc(Br)ccc2F)nc2c1c(=O)[nH]c(=O)n2CC(C)C do in these assays?
KCNQ2 inh: -6.46*; KCNQ2 pot: -6.46

What do the screens show for `COc1ncnc2c1sc1nc(-c3ccccc3)c3c(c12)CCCC3`?
KCNQ2 inh: inactive; KCNQ2 pot: 0.04

How did COc1c(CC=C(C)C)cc(C2CC(=O)c3c(O)cc(O)cc3O2)cc1CC=C(C)C (stereo not drawn) do in these assays?
KCNQ2 inh: -5.6*; KCNQ2 pot: -5.6

How did CCC(C(=O)OCC(=O)Nc1cccc(OC)c1)c1ccccc1 (stereo not drawn) do in these assays?
KCNQ2 inh: inactive

Results for C=CCN(c1ccccc1OC)S(=O)(=O)c1cccc(C(=O)OCC(=O)c2c[nH]c3ccccc23)c1 ?
KCNQ2 inh: inactive; KCNQ2 pot: 6.7*

What do the screens show for `COC(=O)c1ccc(C(=O)OC)c(NC(=O)COC(=O)C2CCC(C(C)(C)C)CC2)c1` (stereo not drawn)?
KCNQ2 inh: -5.9*; KCNQ2 pot: -5.9

What do the screens show for `CO/N=C(\Cn1ncc(N2CCCC2)c(Br)c1=O)c1ccc(Cl)cc1`?
KCNQ2 inh: inactive

How did CCN(CC)CC(=O)N1c2ccccc2Sc2ccccc21 do in these assays?
KCNQ2 inh: inactive; KCNQ2 pot: 0.08

How did CC(c1ccccn1)N(CCN(C)C)C(=S)Nc1cccc(F)c1 (stereo not drawn) do in these assays?
KCNQ2 inh: inactive; KCNQ2 pot: 1.3

Results for S=C(Nc1ccc(Cl)cc1Cl)NC1CCN(Cc2ccccc2)CC1 ?
KCNQ2 inh: inactive; KCNQ2 pot: 0.91

How did Cc1ccc2nc(C)cc(C(=O)OCC(=O)Nc3cccnc3Cl)c2c1 do in these assays?
KCNQ2 inh: inactive

Screens (PubChem)
